A short description of experiment [1]: qHTS assay to identify small molecule agonists of the estrogen related receptor (ERR) signaling pathway (AID 1224820). The essentials: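 Quantitative HTS of the LOPAC library used NTP ERR reporter cells treated 18 h at 37 C. Signal is luminescence after One-Glo addition and a 30 min room-temperature incubation.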
(In general: qHTS replaces the single test concentration by a dilution series.)

Experiment [2] in a line: qHTS assay to identify small molecule antagonists of the estrogen related receptor signaling pathway with the pleiotropic PPARgamma coactivator (PGC) cell viability counter screen (AID 1224822; further: series mostly up to about 46 µM). The essentials: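 PGC/ERR cells were plated at 2,000 per well and allowed 6 h to settle before compound addition. Following 17.5 h at 37 C, CellTiter-Fluor reagent was added and fluorescence was read 30 min later.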

Experiment [3] is described as follows: qHTS assay for small molecule disruptors of the mitochondrial membrane potential (AID 720635). Further: potency means the concentration at half of the fitted maximal effect. The essentials:
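HepG2 cells (2,000/well) attached overnight at 37C, then took compound for 1 hr at 37C, 5% CO2. Mito-MPS dye was added for 30 min; fluorescence was read at 490/535 nm (monomers) and 540/590 nm (aggregates).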

Experiment [4] in a line: qHTS assay to test for compound auto fluorescence at 590 nm (red) in HepG2 cells (AID 720674). The essentials:
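Compound auto-fluorescence is scored relative to Rose Bengal sodium, measured at 540/590 nm in live HepG2 cultures after 1 hr compound contact (37 C, 5% CO2).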

Experiment [5] in a line: qHTS assay to test for compound auto fluorescence at 535 nm (green) in HepG2 cells (AID 720675).
A short description of experiment [6]: qHTS assay to test for compound auto fluorescence at 460 nm (blue) in HEK293 cells (AID 720678). The essentials:
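Auto fluorescence in the blue band was quantified as triamterene equivalency. HEK293 cells were seeded at 2,000/well, dosed after a 4-5 hr attachment, and kept overnight at 37C before the 405/460 nm reading.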

Experiment [7] is described as follows: qHTS assay to test for compound auto fluorescence at 590 nm (red) in HEK293 cells (AID 720679). The essentials: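 Autofluorescence equivalency to Rose Bengal sodium, 540/590nm, in HEK293 cells exposed overnight to 23 nL compound per well.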
The nature of experiment [8]: qHTS assay to test for compound auto fluorescence at 535 nm (green) in HEK293 cells (AID 720680).
Experiment [9] in a line: qHTS assay to test for compound auto fluorescence at 460 nm (blue) in HEK293 cell free culture (AID 720681). The essentials:
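Test compounds were pinned into cell-free culture medium (DMEM with 10% FBS) and fluorescence was read directly at Ex/Em 405/460 nm. Signals were expressed as fluorescence equivalents of triamterene, with DMSO vehicle as control.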

Experiment [10] can be described thus: qHTS assay to test for compound auto fluorescence at 535 nm (green) in HEK293 cell free culture (AID 720682). The essentials:
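DMEM + 10% FBS, cell-free; cpd or DMSO pinned in; Ex485/Em535 read; output as fluorescein-equivalent signal.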

The nature of experiment [11]: qHTS assay to test for compound auto fluorescence at 590 nm (red) in HEK293 cell free culture (AID 720683). The essentials:
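Tox21 10K library compounds were pinned into cell-free DMEM with 10% FBS and fluorescence was read at excitation 540 nm. Activity is expressed as Rose Bengal sodium equivalency.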

Experiment [12] in a line: qHTS assay to test for compound auto fluorescence at 590 nm (red) in HepG2 cell free culture (AID 720684). The essentials:
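Red fluorescence (540 nm excitation, 590 nm emission) was measured after compound transfer into cell-free MEM supplemented with 10% FBS. Values are equivalencies against Rose Bengal sodium.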

Experiment [13] in a line: qHTS assay to test for compound auto fluorescence at 460 nm (blue) in HepG2 cell free culture (AID 720685). The essentials:
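Compound (23 nL) or DMSO pinned into cell-free MEM with 10% FBS; blue fluorescence read at 405/460 nm excitation/emission, expressed as auto-fluorescence equivalency to triamterene.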

Experiment [14] can be described thus: qHTS assay to test for compound auto fluorescence at 535 nm (green) in HepG2 cell free culture (AID 720686).
Experiment [15] in a line: qHTS assay to test for compound auto fluorescence at 460 nm (blue) in HepG2 cells (AID 720687). The essentials: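 Cells (2,000/well in MEM with 10% FBS) attached overnight at 37 C, then were exposed to compound or DMSO for 1 hr at 37 C, 5% CO2. Fluorescence read at Ex/Em 405/460 nm, expressed as triamterene-equivalent signal.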
A short description of experiment [16]: qHTS RealTime-Glo MT Cell Viability Assay in HEK293 cells - 0 hour (AID 1224880). Further: top concentration of the series differs between compounds; nearly all actives have a fitted effect of over 45% in size. The essentials:
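Viable HEK293 cells reduce a cell-permeant prosubstrate; the product diffuses out and is consumed by NanoLuc in the medium to give light. Compounds went in after a 5 h incubation and plates were read over the treatment course.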

The nature of experiment [17]: qHTS assay to identify small molecule phospholipidosis (PLD) inducers (AID 1259344; active means well fitted curve in the direction sought with a large enough effect; an effect the other way counts as inactive or inconclusive). The essentials:
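HepG2 cells on collagen I, attached 4 h at 37 C, were co-treated with compound and LipidTOX Red dye for 24 h at 37 C, then fixed with paraformaldehyde plus Hoechst 33342 and imaged by high-content microscopy for phospholipid accumulation.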

The nature of experiment [18]: qHTS assay to identify small molecule antagonists of the progesterone receptor (PR) signaling pathway - cell viability counter screen (AID 1346798). Further: series mostly up to about 92 µM; nearly all actives have a fitted effect of over 50% in size. The essentials:
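CellTiter-Glo luminescence; PR-UAS-bla HEK293T, 3,000 cells/well; compound + R5020, 16 hr, 37C/5% CO2; 30 min RT before read.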

The target in experiment [19] is Aromatase (Homo sapiens) (UniProt P11511). Put plainly: qHTS assay to identify aromatase inhibitors (AID 743083). Further: series mostly up to about 70 µM; nearly all actives have a fitted effect of over 55% in size.
Experiment [20] has as its target Aryl hydrocarbon receptor (Homo sapiens) (UniProt P35869). In words: qHTS assay to identify small molecule that activate the aryl hydrocarbon receptor (AhR) signaling pathway (AID 743085).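 Further: HG2L7.5c1 human HepG2 liver cells with stably integrated DRE-driven firefly reporter; series mostly up to about 70 µM; nearly all actives have a fitted effect of over 15% in size.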 The essentials: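 A multiplexed format paired cell viability (CellTiter-Fluor fluorescence) with AhR-dependent luciferase output (ONE-Glo luminescence) in the same wells of HepG2 DRE-luc cells after 24 h compound exposure at 37C.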

Experiment [21] in a line: qHTS assay to identify small molecule agonists of the hypoxia (HIF-1) signaling pathway (AID 1224846; active means well fitted activation curve with a large enough effect in the signal ratio in the repeat runs, not every such curve was filed as active; the % refers to the signal ratio). The essentials: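 A low-serum medium (0.5% dialyzed FBS) holding 2,000 HRE-bla ME-180 cells per well is preincubated for 5 hrs, dosed with compounds by pintool, and kept a further 17 hrs at 37C, 5% CO2 before CCF4-AM FRET detection of beta-lactamase.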
For experiment [22], the target named is Thyrotropin receptor (Homo sapiens) (UniProt P16473). Put plainly: qHTS assay to identify small molecule antagonists of the thyroid stimulating hormone receptor (TSHR) signaling pathway (AID 1259385; calls by dose curve; further: nearly all actives have a fitted effect of over 20% in size). The essentials: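 TSHR-HEK293 cells were plated and held 18 h at 37C/5% CO2, then given compound plus Ro20-1724 and stimulated with TSH at 1.5 ng/mL final. After 30 min at room temperature, cAMP was detected with cAMP-d2/anti-cAMP-cryptate (1 h) by fluorescence.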

The target in experiment [23] is Acetylcholinesterase (Homo sapiens) (UniProt P22303). In words: Acetylcholinesterase (AChE) small molecule antagonists: colormetric cell-based qHTS assay (AID 1347395; calls by dose curve; further: nearly all actives have a fitted effect of over 30% in size). The essentials:
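Homogeneous whole-cell format. SH-SY5Y cells seeded overnight, dosed with compound (30 min, 37 C, 5% CO2), then given DTNB/acetylthiocholine cocktail for 90 min at 37 C; colorimetric signal.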

For experiment [24] the target is unchanged. Put plainly: Acetylcholinesterase (AChE) small molecule antagonists: enzyme-based qHTS assay (AID 1347397; calls by dose curve; further: nearly all actives have a fitted effect of over 55% in size). Particulars: Potency: AChE enzyme activity inhibition; outcome: AChE enzyme activity inhibition. The essentials:
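Recombinant human AChE, dispensed at 50 mU/mL, was preincubated with Tox21 10K compounds or DMSO vehicle for 30 min at room temperature. DTNB plus acetylthiocholine was then added, and thiocholine was measured colorimetrically after a further 10 min.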

The target is the same in experiment [25]. In words: Acetylcholinesterase (AChE) small molecule antagonists: fluorescence cell-based qHTS assay (AID 1347398; calls by dose curve; further: nearly all actives have a fitted effect of over 50% in size). Particulars: Potency: AChE activity; outcome: AChE activity. The essentials:
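Human SH-SY5Y cells were plated overnight at 37 C, exposed to compound for 30 min at 37 C, 5% CO2, then given acetylthiocholine plus Thiolite Green for 40 min at room temperature; thiocholine fluorescence (Ex/Em 490/520 nm) reports endogenous AChE activity.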

For experiment [26] the target is unchanged. Put plainly: Acetylcholinesterase (AChE) small molecule antagonists: enzyme-based qHTS assay with human liver microsomes (AID 1347399; calls by dose curve; further: nearly all actives have a fitted effect of over 60% in size). Particulars: Potency: qHTS inhibition; outcome: qHTS inhibition. The essentials:
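Recombinant human AChE (50 mU/mL in the enzyme mix) and human liver microsomes (0.25 mg/mL final) were preincubated with compound and NADPH (0.25 mg/mL final) for 30 min at 37 C. Acetylthiocholine/DTNB was then added; thiocholine was read colorimetrically after 10 min at room temperature.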

The target of experiment [27] is Nuclear receptor subfamily 1 group I member 3 (Homo sapiens) (UniProt Q14994). Put plainly: qHTS assay to identify small molecule antagonists of the constitutive androstane receptor (CAR) signaling pathway (AID 1224838).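 Further: HepG2 cells stably expressing hCAR with CYP2B6 luciferase reporter stimulated by CITCO; nearly all actives have a fitted effect of over 40% in size.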 The essentials: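 Cell line: HepG2 double-stable for hCAR and CYP2B6-2.2kb reporter. Agonist: CITCO, 50 nM final. Compounds: 15 concentrations, 24 h, 37 C. Detection: ONE-Glo luminescence.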

Here are results for 4 molecules from PubChem BioAssay (Tox21).

Where “and” joins values, the source holds several entries; their conditions need not be identical. Identical values can stand only once. Unmarked numbers belong to inactive results. Inconclusive results are not listed. Calls of active or inactive are those of the source. Unless noted, the call rests on the fitted dose curve; in most records, active means well fitted curve in the direction sought with a large enough effect in the repeat runs; inconclusive means weak or mixed curves; inactive means no such curve, though single readings can be large; an effect the other way counts as inactive or inconclusive.

Acetylcholinesterase (Homo sapiens), sequence (P22303 whole entry, looked up): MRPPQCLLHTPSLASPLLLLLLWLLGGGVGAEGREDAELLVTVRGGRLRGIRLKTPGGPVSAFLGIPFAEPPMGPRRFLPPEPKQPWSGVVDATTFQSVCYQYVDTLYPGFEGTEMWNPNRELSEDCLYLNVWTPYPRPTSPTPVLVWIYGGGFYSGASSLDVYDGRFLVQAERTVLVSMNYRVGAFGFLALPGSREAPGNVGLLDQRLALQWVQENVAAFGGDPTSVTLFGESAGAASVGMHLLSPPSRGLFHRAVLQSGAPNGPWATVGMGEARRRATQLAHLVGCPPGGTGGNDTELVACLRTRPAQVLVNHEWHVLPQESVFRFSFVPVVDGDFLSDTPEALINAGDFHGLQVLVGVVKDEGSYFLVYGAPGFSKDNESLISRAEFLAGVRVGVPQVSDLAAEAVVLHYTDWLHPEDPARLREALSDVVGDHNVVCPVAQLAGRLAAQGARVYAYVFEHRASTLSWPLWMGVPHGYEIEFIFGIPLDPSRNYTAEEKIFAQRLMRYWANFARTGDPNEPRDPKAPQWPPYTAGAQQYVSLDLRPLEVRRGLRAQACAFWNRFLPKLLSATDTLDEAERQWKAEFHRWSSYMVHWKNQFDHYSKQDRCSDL
Nuclear receptor subfamily 1 group I member 3 (Homo sapiens), sequence (Q14994 whole entry, looked up): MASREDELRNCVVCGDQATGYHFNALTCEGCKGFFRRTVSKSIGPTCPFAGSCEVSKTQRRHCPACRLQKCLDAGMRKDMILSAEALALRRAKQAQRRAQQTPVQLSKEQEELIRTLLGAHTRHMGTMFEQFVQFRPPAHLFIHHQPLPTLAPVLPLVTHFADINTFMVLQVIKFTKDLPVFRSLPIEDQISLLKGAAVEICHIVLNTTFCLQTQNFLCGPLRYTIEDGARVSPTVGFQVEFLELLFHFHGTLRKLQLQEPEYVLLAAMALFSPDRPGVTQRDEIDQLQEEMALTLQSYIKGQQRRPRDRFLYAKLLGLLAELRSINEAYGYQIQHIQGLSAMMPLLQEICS
Aryl hydrocarbon receptor (Homo sapiens), sequence (P35869 whole entry, looked up): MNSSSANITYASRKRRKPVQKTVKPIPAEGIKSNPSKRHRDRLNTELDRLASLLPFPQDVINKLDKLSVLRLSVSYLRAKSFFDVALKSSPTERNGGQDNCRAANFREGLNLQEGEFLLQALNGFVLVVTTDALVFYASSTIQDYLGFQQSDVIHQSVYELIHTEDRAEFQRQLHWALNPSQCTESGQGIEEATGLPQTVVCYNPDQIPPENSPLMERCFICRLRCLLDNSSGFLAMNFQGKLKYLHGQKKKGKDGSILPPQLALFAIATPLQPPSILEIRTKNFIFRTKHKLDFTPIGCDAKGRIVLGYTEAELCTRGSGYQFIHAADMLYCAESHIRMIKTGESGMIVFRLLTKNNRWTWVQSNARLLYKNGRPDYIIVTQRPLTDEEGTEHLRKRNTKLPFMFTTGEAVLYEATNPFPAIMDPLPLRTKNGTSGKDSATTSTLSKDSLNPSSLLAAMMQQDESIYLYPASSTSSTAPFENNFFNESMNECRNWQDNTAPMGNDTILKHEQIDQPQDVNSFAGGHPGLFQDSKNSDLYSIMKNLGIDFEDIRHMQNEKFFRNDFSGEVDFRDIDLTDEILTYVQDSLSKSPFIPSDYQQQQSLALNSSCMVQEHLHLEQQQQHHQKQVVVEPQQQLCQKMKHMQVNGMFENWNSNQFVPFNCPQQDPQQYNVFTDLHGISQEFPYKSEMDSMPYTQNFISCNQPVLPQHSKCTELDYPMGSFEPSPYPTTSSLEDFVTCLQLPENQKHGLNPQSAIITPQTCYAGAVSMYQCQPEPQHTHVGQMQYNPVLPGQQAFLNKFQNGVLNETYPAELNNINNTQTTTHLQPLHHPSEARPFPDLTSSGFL
Aromatase (Homo sapiens), sequence (P11511 whole entry, looked up): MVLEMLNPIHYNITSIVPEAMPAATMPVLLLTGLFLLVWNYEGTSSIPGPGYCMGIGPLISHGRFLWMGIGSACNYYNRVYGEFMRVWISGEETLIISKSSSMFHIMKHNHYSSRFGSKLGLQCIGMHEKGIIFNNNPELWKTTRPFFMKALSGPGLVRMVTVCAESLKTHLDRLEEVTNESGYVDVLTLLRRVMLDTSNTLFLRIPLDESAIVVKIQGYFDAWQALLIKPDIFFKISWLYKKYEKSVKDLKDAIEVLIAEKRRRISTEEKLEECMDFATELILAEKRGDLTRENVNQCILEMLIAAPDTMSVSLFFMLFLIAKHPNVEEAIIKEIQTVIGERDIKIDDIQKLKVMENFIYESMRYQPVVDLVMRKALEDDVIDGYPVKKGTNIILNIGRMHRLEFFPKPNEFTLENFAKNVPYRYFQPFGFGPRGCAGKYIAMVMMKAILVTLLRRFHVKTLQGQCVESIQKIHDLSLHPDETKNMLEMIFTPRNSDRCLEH
Thyrotropin receptor (Homo sapiens), sequence (P16473 whole entry, looked up): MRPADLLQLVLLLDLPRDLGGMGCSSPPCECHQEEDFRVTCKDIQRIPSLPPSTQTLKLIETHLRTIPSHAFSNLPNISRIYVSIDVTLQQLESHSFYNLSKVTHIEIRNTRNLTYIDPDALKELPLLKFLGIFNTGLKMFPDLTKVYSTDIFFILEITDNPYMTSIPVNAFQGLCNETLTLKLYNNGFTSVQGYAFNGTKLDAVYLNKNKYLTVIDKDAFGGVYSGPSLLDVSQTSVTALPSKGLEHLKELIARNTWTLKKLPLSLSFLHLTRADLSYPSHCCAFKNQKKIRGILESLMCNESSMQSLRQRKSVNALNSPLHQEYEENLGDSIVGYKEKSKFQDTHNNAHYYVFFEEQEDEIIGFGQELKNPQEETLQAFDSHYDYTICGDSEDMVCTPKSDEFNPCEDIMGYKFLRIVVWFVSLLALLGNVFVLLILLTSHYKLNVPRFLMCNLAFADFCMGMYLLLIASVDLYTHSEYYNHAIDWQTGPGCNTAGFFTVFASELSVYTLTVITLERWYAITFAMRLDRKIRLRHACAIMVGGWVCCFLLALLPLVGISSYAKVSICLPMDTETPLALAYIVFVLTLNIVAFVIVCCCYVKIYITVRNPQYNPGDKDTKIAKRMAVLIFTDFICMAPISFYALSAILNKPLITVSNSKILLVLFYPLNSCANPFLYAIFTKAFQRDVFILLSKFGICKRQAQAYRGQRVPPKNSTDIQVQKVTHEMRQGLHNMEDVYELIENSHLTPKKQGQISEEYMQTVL

`c1ccc(CCCN2CCN(CCOC(c3ccccc3)c3ccccc3)CC2)cc1`: the Potency entry in experiment [1] and in [2] was “inactive” in each case.

In the case of `CC(C)(C)c1ccc(O)cc1`, the Potency in experiment [3] was 55.8 µM (active) and 43.3 µM (active). Moreover, the result in experiment [4], in experiment [7], in experiment [11], in [12] and in experiment [16] was inactive. Besides, the Potency entry in experiment [5], in experiment [6], in [8], in experiment [9], in experiment [10] and in experiment [13] was “inactive” each time. The Potency result in experiment [14], in experiment [15], in experiment [17] and in experiment [18] was “inactive” in each case.

On to `N#CCCNCCC#N`, for which the Potency result in [19], in [20], in [22], in [23], in experiment [24] and in experiment [25] was “inactive” each time. Also, the Potency entry in experiment [26] is “inactive”. In addition, in [21], the result was inactive.

Take `CC1(C)[C@H](C(=O)OCc2cccc(Oc3ccccc3)c2)[C@@H]1C=C(Cl)Cl`: the Potency result in experiment [27], in [23], in experiment [24], in experiment [25] and in experiment [26] was “inactive” throughout.
